According to PubChem BioAssay (Tox21):
A number with no mark means an inactive call. The source made the active and inactive calls. The call rests on the fitted dose curve; in most records, active means well fitted curve in the direction sought with a large enough effect in the repeat runs; inconclusive means weak or mixed curves; inactive means flat fitted curve, though single readings scatter.
On the % scale 0 is the no-effect control and ±100 the full control effect.

Assay: qHTS assay to test for compound auto fluorescence at 460 nm (blue) in HepG2 cell free culture (AID 720685)
Settings: Cell-free culture medium, blue autofluorescence 405/460 nm; series mostly up to 91.3 µM; fluorescence, % of fluorescent control: at the top concentration
Method in brief: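 Cell-free plates of MEM plus 10% FBS received 23 nL compound or DMSO vehicle; blue-channel (405/460 nm) intensity scored against triamterene as reference fluorophore.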
With `Cc1cnc[nH]1` the “fluorescence, % of fluorescent control” value was 0.0012%.
In the case of `[O]=[Cd]`, the outcome is reported as “inactive”.
For `CCOC(=O)NC(=S)Nc1ccccc1NC(=S)NC(=O)OCC`, the “fluorescence, % of fluorescent control” value was -0.0036%.
In the case of `C=C(C)[C@@H]1CC=C(C=O)CC1`, the “fluorescence, % of fluorescent control” value is reported as 0.0043%.
In the case of `O=C(N[C@H]1CN2CCC1CC2)c1cc2ccoc2cn1`, the “fluorescence, % of fluorescent control” value is reported as 0.0104%.
With `CNC(=O)O/N=C(\C)SC` the “fluorescence, % of fluorescent control” value was 0.0103%.
With `O=NN1CCN(N=O)CC1` the “fluorescence, % of fluorescent control” value was -0.0041%.
With `C[C@@H]1CN(C2CCC(C#N)(c3ccc(F)cc3)CC2)CC[C@]1(C(=O)O)c1ccccc1` (stereo partly drawn) the fluorescence, % of fluorescent control was -0.0833% [at 18.6 µM].
For `CCS(=O)(=O)CCSP(=O)(OC)OC`, the “fluorescence, % of fluorescent control” value was 0.0174%.
For `CC(CC(C#N)(c1ccccc1)c1ccccc1)N(C)C` (stereo not drawn), the “fluorescence, % of fluorescent control” value was 0.0117%.

Assay: qHTS assay to test for compound auto fluorescence at 535 nm (green) in HepG2 cell free culture (AID 720686)
Settings: Cell-free medium, green autofluorescence 485/535 nm; series mostly up to 91.3 µM; fluorescence, % of fluorescein control: at the top concentration
With `N#Cc1c(Cl)cccc1Cl` the “fluorescence, % of fluorescein control” value was 0.185%.
In the case of `CCC(C)n1c(=O)[nH]c(C)c(Br)c1=O` (stereo not drawn), the “fluorescence, % of fluorescein control” value is reported as 0.106%.
In the case of `CCC(=O)c1ccccc1`, the “fluorescence, % of fluorescein control” value is reported as 0.0487%.
In the case of `CCOC(=O)N(C)C(=O)CSP(=S)(OCC)OCC`, the “fluorescence, % of fluorescein control” value is reported as -0.0524%.
In the case of `CCC1(c2ccccc2)C(=O)NC(=O)NC1=O`, the outcome is reported as “inactive”.
In the case of `ClC(Br)Br`, the “fluorescence, % of fluorescein control” value is reported as -0.0317%.
For `CCNc1nc(NC(C)C)nc(OC)n1`, the “fluorescence, % of fluorescein control” value was -0.0957%.
For `O=S(=O)(O)C(F)(F)C(F)(F)C(F)(F)C(F)(F)C(F)(F)C(F)(F)F`, the “fluorescence, % of fluorescein control” value was -0.123%.
For `O=CNC(N1CCN(C(NC=O)C(Cl)(Cl)Cl)CC1)C(Cl)(Cl)Cl` (stereo not drawn), the “fluorescence, % of fluorescein control” value was 0.0062%.
For `C=C(C)CN(CC)c1c([N+](=O)[O-])cc(C(F)(F)F)cc1[N+](=O)[O-]`, the “fluorescence, % of fluorescein control” value was 0.0051%.
For `CCC1(c2ccccc2)C(=O)N=C(O)NC1=O` (stereo not drawn), the “fluorescence, % of fluorescein control” value was -0.0468%.
With `COP(N)(=S)Oc1ccccc1C(=O)OC(C)C` (stereo not drawn) the “fluorescence, % of fluorescein control” value was -0.0023%.
For `CN1C[C@@H](NS(=O)(=O)N(C)C)C[C@@H]2c3cccc4c3c(cn4C)C[C@H]21`, the “fluorescence, % of fluorescein control” value was -0.0108% [at 46 µM].
